Only a selection was taken, and hits are over-represented in it overall.
IDE exosite FP = insulin-degrading enzyme (human) exo-site inhibition; P14735; purified IDE, FL-6b probe fluorescence polarization; hits give low values; z-score at 20 µM; 17,000 compounds, 6.3% hits;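 active = z-score of -3 or lower, meaning strong loss of probe binding signal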;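 also: His-tagged human IDE residues 42-1019 made in E. coli with 30 nM FL-6b probe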
An asterisk follows results filed as active.

SMILES	IDE exosite FP
O=C(c1ccncc1)N1CCCCN2[C@H](C1)[C@@H](c1ccc(-c3ccccc3)cc1)[C@@H]2CO	-0.18
O=C(C1CC1)N1CC(=O)N2[C@H](CO)[C@@H](c3ccc(C#Cc4cccc(F)c4)cc3)[C@H]2C1	-3.1*
COc1ccc(-c2ccc([C@@H]3[C@H](C#N)N[C@H]3CO)cc2)cc1	4.1
COc1ccc2c3c(n(C)c2c1)[C@H](CO)NCC31CCN(C(=O)Nc2ccc(F)cc2F)CC1	0.61
COc1ccc2c3c(n(C)c2c1)[C@H](CO)N(C)CC31CCN(C(=O)NC(C)C)CC1	-1.7
CCCNC(=O)C[C@@H]1CC[C@@H]2[C@H](COC[C@@H](O)CN2C(=O)c2ccc(F)cc2)O1	0.073
O=C(NCC[C@@H]1CC[C@H](NC(=O)c2ccncc2)[C@H](CO)O1)Nc1ccc(Cl)cc1	2.2
CCC(=O)N1CCCCN2[C@H](CO)[C@H](c3ccc(/C=C/c4ccccc4)cc3)[C@H]2C1	-3.1*
Cc1cccc(-c2ccc([C@H]3[C@@H](CO)N4CCCCN(Cc5cncnc5)C[C@@H]34)cc2)c1	-1.1
Cc1ccc(-c2ccc([C@@H]3[C@@H](CO)N4CCCCN(C(=O)c5ccncc5)C[C@H]34)cc2)cc1	2.8
O=C(Cc1ccccn1)N1CC(=O)N2[C@H](CO)[C@@H](c3ccc(-c4ccc(F)cc4)cc3)[C@H]2C1	3.3
CCCC#Cc1ccc([C@@H]2[C@H](CO)N3CCCCN(Cc4cncnc4)C[C@@H]23)cc1	0.051
Cc1ccccc1S(=O)(=O)N1CCCCN2[C@H](CO)[C@@H](c3ccc(-c4cccnc4)cc3)[C@@H]2C1	-12*
CC(=O)N1CCCCN2[C@H](C1)[C@@H](c1ccc(C#Cc3ccccc3F)cc1)[C@@H]2CO	-4.5*
COc1cccc(NC(=O)Nc2ccc3c(c2)C(=O)N(C)C[C@H](OC)[C@H](C)CN[C@H](C)CO3)c1	1.7
O=C1CN(S(=O)(=O)c2ccccc2)C[C@@H]2[C@@H](c3ccc(C#CCc4ccccc4)cc3)[C@@H](CO)N12	2.9
COc1cccc(C(=O)Nc2ccc3c(c2)C(=O)N(C)[C@@H]2CC[C@H](CC(=O)N[C@@H](C)c4ccccc4)O[C@@H]2CO3)c1	-1.3
COc1ccc(C#Cc2ccc([C@@H]3[C@@H](CO)N4C(=O)CN(C(=O)C5CCOCC5)C[C@@H]34)cc2)cc1	-0.35
CCC(=O)N1CCCCN2[C@@H](CO)[C@@H](c3ccc(/C=C/c4ccccc4)cc3)[C@@H]2C1	-1.4
COc1cccc(-c2ccc([C@@H]3[C@@H](CO)N4C(=O)CN(C(=O)C5CCOCC5)C[C@H]34)cc2)c1	-2.4
CN1CCCCN2[C@H](C1)[C@@H](c1ccc(/C=C/c3ccccc3)cc1)[C@@H]2CO	-2.5
Cc1cccc(-c2ccc([C@@H]3[C@H](CO)N4CCCCN(S(=O)(=O)c5cccc(C)c5)C[C@@H]34)cc2)c1	-2.8
O=C(C1CC1)N1CC(=O)N2[C@H](C1)[C@@H](c1ccc(C#Cc3cccc(F)c3)cc1)[C@@H]2CO	-2.9
CC(=O)N1CC(=O)N2[C@H](CO)[C@@H](c3ccc(C#CC(C)C)cc3)[C@H]2C1	-0.46
CN1C(=O)c2cc(NC(=O)Nc3ccc(Cl)cc3)ccc2OC[C@H]2O[C@H](CC(=O)NCCN3CCCCC3)CC[C@H]21	-1.8
SMILES	IDE exosite FP
CCS(=O)(=O)N1CC(=O)N2[C@H](CO)[C@@H](c3ccc(C#Cc4cccc(F)c4)cc3)[C@H]2C1	-2.4
Cc1ccccc1-c1ccc([C@H]2[C@H]3CN(C(=O)c4cccnc4)CC(=O)N3[C@H]2CO)cc1	-2
CN(C)C(=O)c1ccc(-c2ccc(C3[C@@H]4CN(Cc5cccnc5)C[C@H]3N4)cc2)cc1 (stereo partly specified)	1.2
CCCNC(=O)N1CC(=O)N2[C@H](CO)[C@H](c3ccc(-c4ccc(F)cc4)cc3)[C@H]2C1	0.88
COCC(=O)N1CCCCN2[C@@H](CO)[C@@H](c3ccc(C#Cc4ccccc4)cc3)[C@@H]2C1	-8.5*
O=C(Nc1cc(F)ccc1F)N1CC(=O)N2[C@H](CO)[C@@H](c3ccc(-c4cccnc4)cc3)[C@H]2C1	1.9
OC[C@H]1[C@H](c2ccc(-c3cccnc3)cc2)[C@@H]2CN(CC3CC3)CCCCN12	1.8
N#C[C@H]1[C@@H](c2ccccc2-c2ccccc2)[C@H](CO)N1C(=O)Cc1ccccc1	0.032
COc1ccc(-c2ccc([C@H]3[C@H](CO)N4C(=O)CN(C(=O)NC(C)C)C[C@@H]34)cc2)cc1	-3.8*
COc1cccc(-c2ccc([C@@H]3[C@@H](CO)N4C(=O)CN(C(=O)C5CC5)C[C@H]34)cc2)c1	-5.2*
COc1ccc(-c2ccc([C@H]3[C@@H](CO)N4C(=O)CN(C(=O)C5CC5)C[C@@H]34)cc2)cc1	-0.095
CCCNC(=O)NC[C@H]1[C@@H](c2ccc(C3=CCCCC3)cc2)[C@@H](CO)N1C(C)=O	2.3
